Test results reported in paper PMC4242493, “Sequence specificity incompletely defines the genome-wide occupancy of Myc”.
The full ranking holds about 33,000 sequences; the median of “normalized occupancy” is about 0.075, and the highest 2% start at about 0.095. For the sample, the highest values were picked, then their nearest neighbours and some sequences at random.

Each sequence was assayed against MaxL homodimer (Homo sapiens, UniProt P61244 1-160) (assay: universal protein-binding microarray (PBM); PBS-based mixture, 10 nM His-tagged protein dimer, 2% milk, 200 ng/uL BSA, 50 ng/uL salmon testes DNA, 0.02% TX-100; detection with Alexa 488 anti-His antibody;; high values mean tight binding). Conditions: protein: recombinant; tags: C-terminal His-tag (pET21a); chain copies: 2; dsDNA, one strand shown.
How it was run: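 His-tagged protein dimer at 10 nM was bound to Agilent 4 x 44 K 'all 10-mer' universal arrays and detected with 10 ng/μL fluorophore-conjugated anti-His antibody on a GenePix 4400A, giving an intensity per 8-mer. Binding occupancy normalises each intensity to the top-ranked one.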

Sequence of MaxL homodimer (P61244 whole entry): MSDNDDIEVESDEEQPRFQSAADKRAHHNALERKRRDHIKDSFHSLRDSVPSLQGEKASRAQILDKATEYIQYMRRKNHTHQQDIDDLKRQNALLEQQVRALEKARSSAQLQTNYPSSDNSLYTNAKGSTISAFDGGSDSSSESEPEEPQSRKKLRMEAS

Question: Which binding signal does the source give for AACGAGGC here?
Answer: 0.0809 normalized occupancy

Question: With CCGTGTAG as the sequence, how does the binding signal read?
Answer: 0.0808 normalized occupancy

Question: For AAACCACG, which binding signal is on record?
Answer: 0.0972 normalized occupancy

Question: Which binding signal does the source give for ACACGAGT here?
Answer: 0.0979 normalized occupancy

Question: How did the binding signal turn out when GAGTGTAC was run?
Answer: 0.0756 normalized occupancy

Question: With ACGTGACC as the sequence, how does the binding signal read?
Answer: 0.103 normalized occupancy

Question: For ACATGTTG, which binding signal is on record?
Answer: 0.11 normalized occupancy

Question: Which binding signal does the source give for CAGAACTA here?
Answer: 0.0728 normalized occupancy

Question: With CAAATGCC as the sequence, how does the binding signal read?
Answer: 0.0743 normalized occupancy

Question: For ACCCATGC, which binding signal is on record?
Answer: 0.108 normalized occupancy

Question: With AGTCACGG as the sequence, how does the binding signal read?
Answer: 0.0774 normalized occupancy

Question: Which binding signal does the source give for GGACAACA here?
Answer: 0.0742 normalized occupancy

Question: Which binding signal does the source give for AAGCATAG here?
Answer: 0.0734 normalized occupancy

Question: Which binding signal does the source give for CGCGTGAC here?
Answer: 0.134 normalized occupancy

Question: Which binding signal does the source give for TCGTGACA here?
Answer: 0.0851 normalized occupancy

Question: CGACGTGA was tested. Which binding signal did it give?
Answer: 0.0883 normalized occupancy

Question: How did the binding signal turn out when ACACGTTG was run?
Answer: 0.128 normalized occupancy

Question: With GCGTGCCA as the sequence, how does the binding signal read?
Answer: 0.09 normalized occupancy

Question: With ACACCACC as the sequence, how does the binding signal read?
Answer: 0.086 normalized occupancy

Question: For GTATGGGA, which binding signal is on record?
Answer: 0.0804 normalized occupancy

Question: With CACCTGGG as the sequence, how does the binding signal read?
Answer: 0.0841 normalized occupancy

Question: CATCATGG was tested. Which binding signal did it give?
Answer: 0.0895 normalized occupancy

Question: Which binding signal does the source give for AGGCGTCA here?
Answer: 0.0742 normalized occupancy

Question: Which binding signal does the source give for CATGGTAC here?
Answer: 0.0998 normalized occupancy

Question: For GAGTGGCC, which binding signal is on record?
Answer: 0.073 normalized occupancy

Question: For CCCTGGAA, which binding signal is on record?
Answer: 0.0745 normalized occupancy

Question: Which binding signal does the source give for AAGCATAT here?
Answer: 0.0839 normalized occupancy

Question: With AAGCTATC as the sequence, how does the binding signal read?
Answer: 0.0722 normalized occupancy

Question: Which binding signal does the source give for CTACACGC here?
Answer: 0.0967 normalized occupancy

Question: How did the binding signal turn out when CTAGAATA was run?
Answer: 0.0796 normalized occupancy

Question: AACGCTGG was tested. Which binding signal did it give?
Answer: 0.0764 normalized occupancy

Question: CATGCTCG was tested. Which binding signal did it give?
Answer: 0.106 normalized occupancy

Question: How did the binding signal turn out when ACATGGCC was run?
Answer: 0.0878 normalized occupancy

Question: How did the binding signal turn out when ACGTGCCA was run?
Answer: 0.115 normalized occupancy

Question: For GCATACCA, which binding signal is on record?
Answer: 0.0835 normalized occupancy

Question: How did the binding signal turn out when CCGCATTC was run?
Answer: 0.072 normalized occupancy

Question: Which binding signal does the source give for ACACGACT here?
Answer: 0.0807 normalized occupancy

Question: With AGGCACCT as the sequence, how does the binding signal read?
Answer: 0.078 normalized occupancy

Question: For AAGCGCGT, which binding signal is on record?
Answer: 0.0758 normalized occupancy

Question: How did the binding signal turn out when AACAGCAT was run?
Answer: 0.087 normalized occupancy

Question: With GTGTCGTA as the sequence, how does the binding signal read?
Answer: 0.0815 normalized occupancy

Question: Which binding signal does the source give for AACGTGTG here?
Answer: 0.108 normalized occupancy

Question: With AAACGTGT as the sequence, how does the binding signal read?
Answer: 0.1 normalized occupancy

Question: How did the binding signal turn out when ATCCCACG was run?
Answer: 0.093 normalized occupancy

Question: With AGAGTGAC as the sequence, how does the binding signal read?
Answer: 0.0747 normalized occupancy

Question: Which binding signal does the source give for ATGTCTCG here?
Answer: 0.0802 normalized occupancy

Question: How did the binding signal turn out when CCACCTGA was run?
Answer: 0.099 normalized occupancy

Question: For CTATGCAG, which binding signal is on record?
Answer: 0.0757 normalized occupancy

Question: For ACGTCGTC, which binding signal is on record?
Answer: 0.0822 normalized occupancy

Question: For ATGTGAGA, which binding signal is on record?
Answer: 0.0969 normalized occupancy

Question: CCATGTCG was tested. Which binding signal did it give?
Answer: 0.0843 normalized occupancy

Question: CTCATGTC was tested. Which binding signal did it give?
Answer: 0.0928 normalized occupancy

Question: Which binding signal does the source give for AATCATGT here?
Answer: 0.0985 normalized occupancy

Question: Which binding signal does the source give for CGTGACCC here?
Answer: 0.0843 normalized occupancy

Question: Which binding signal does the source give for ACACGAGC here?
Answer: 0.0815 normalized occupancy

Question: How did the binding signal turn out when GGGTGTTA was run?
Answer: 0.0779 normalized occupancy

Question: How did the binding signal turn out when AGATTATC was run?
Answer: 0.0807 normalized occupancy

Question: How did the binding signal turn out when ACCCACGT was run?
Answer: 0.0984 normalized occupancy

Question: How did the binding signal turn out when CGCTCACC was run?
Answer: 0.0763 normalized occupancy

Question: With AAAGCGCG as the sequence, how does the binding signal read?
Answer: 0.0769 normalized occupancy

Question: Which binding signal does the source give for CCGCGTAC here?
Answer: 0.0726 normalized occupancy

Question: For AAGCGTCA, which binding signal is on record?
Answer: 0.0737 normalized occupancy

Question: How did the binding signal turn out when CTCCATGA was run?
Answer: 0.0798 normalized occupancy

Question: With ACACGATC as the sequence, how does the binding signal read?
Answer: 0.0822 normalized occupancy

Question: For GTAATAAA, which binding signal is on record?
Answer: 0.076 normalized occupancy

Question: Which binding signal does the source give for AACGCAAG here?
Answer: 0.073 normalized occupancy

Question: How did the binding signal turn out when TAACCACA was run?
Answer: 0.0809 normalized occupancy

Question: How did the binding signal turn out when AGATGTGC was run?
Answer: 0.0825 normalized occupancy

Question: Which binding signal does the source give for AATGTATC here?
Answer: 0.0876 normalized occupancy

Question: With AATCGTGG as the sequence, how does the binding signal read?
Answer: 0.0832 normalized occupancy

Question: For CGGCAAGC, which binding signal is on record?
Answer: 0.0718 normalized occupancy

Question: For ACTGGCCT, which binding signal is on record?
Answer: 0.073 normalized occupancy

Question: With AGCATGAG as the sequence, how does the binding signal read?
Answer: 0.102 normalized occupancy

Question: How did the binding signal turn out when CACGCGGC was run?
Answer: 0.151 normalized occupancy

Question: With CCGCGTAA as the sequence, how does the binding signal read?
Answer: 0.0729 normalized occupancy

Question: AGGATGAC was tested. Which binding signal did it give?
Answer: 0.0813 normalized occupancy

Question: With CACGTGGC as the sequence, how does the binding signal read?
Answer: 0.837 normalized occupancy

Question: With ACCATATC as the sequence, how does the binding signal read?
Answer: 0.0845 normalized occupancy

Question: With CTAAGAAA as the sequence, how does the binding signal read?
Answer: 0.0728 normalized occupancy

Question: With ACATAGCA as the sequence, how does the binding signal read?
Answer: 0.0807 normalized occupancy

Question: With ATGCGCAT as the sequence, how does the binding signal read?
Answer: 0.102 normalized occupancy

Question: For GTGAGGGA, which binding signal is on record?
Answer: 0.0752 normalized occupancy

Question: How did the binding signal turn out when TATGCTCA was run?
Answer: 0.0848 normalized occupancy

Question: With TCACGAGA as the sequence, how does the binding signal read?
Answer: 0.0875 normalized occupancy

Question: CGATATGC was tested. Which binding signal did it give?
Answer: 0.0806 normalized occupancy

Question: Which binding signal does the source give for CGATTGGC here?
Answer: 0.0736 normalized occupancy

Question: For ATAACACG, which binding signal is on record?
Answer: 0.0958 normalized occupancy

Question: GAAAATCA was tested. Which binding signal did it give?
Answer: 0.0778 normalized occupancy

Question: With CTCATGAC as the sequence, how does the binding signal read?
Answer: 0.0906 normalized occupancy

Question: ATGCCACA was tested. Which binding signal did it give?
Answer: 0.0905 normalized occupancy

Question: Which binding signal does the source give for AACACGTG here?
Answer: 0.706 normalized occupancy

Question: Which binding signal does the source give for GAATGCGC here?
Answer: 0.075 normalized occupancy

Question: With ACGCGTCC as the sequence, how does the binding signal read?
Answer: 0.0815 normalized occupancy

Question: For CCATGCAA, which binding signal is on record?
Answer: 0.0895 normalized occupancy

Question: For AATTCACA, which binding signal is on record?
Answer: 0.0775 normalized occupancy

Question: For ACTCGACT, which binding signal is on record?
Answer: 0.0722 normalized occupancy

Question: For CATGCGGG, which binding signal is on record?
Answer: 0.121 normalized occupancy

Question: With AACATGCA as the sequence, how does the binding signal read?
Answer: 0.0927 normalized occupancy

Question: With ACGTGAAT as the sequence, how does the binding signal read?
Answer: 0.0824 normalized occupancy

Question: ACTGCTTC was tested. Which binding signal did it give?
Answer: 0.0747 normalized occupancy

Question: With GACACCCA as the sequence, how does the binding signal read?
Answer: 0.0749 normalized occupancy

Question: Which binding signal does the source give for AATTTTTG here?
Answer: 0.0733 normalized occupancy

Question: How did the binding signal turn out when CCACCTTC was run?
Answer: 0.0757 normalized occupancy

Question: For ACACAGTC, which binding signal is on record?
Answer: 0.0783 normalized occupancy

Question: With GACATGCC as the sequence, how does the binding signal read?
Answer: 0.0968 normalized occupancy

Question: Which binding signal does the source give for CATATGGG here?
Answer: 0.103 normalized occupancy

Question: How did the binding signal turn out when CAACGCGG was run?
Answer: 0.0764 normalized occupancy

Question: For AAGCACGA, which binding signal is on record?
Answer: 0.0867 normalized occupancy

Question: How did the binding signal turn out when ACACGTTA was run?
Answer: 0.118 normalized occupancy

Question: For CAGATGGG, which binding signal is on record?
Answer: 0.0837 normalized occupancy

Question: Which binding signal does the source give for ACCACGCA here?
Answer: 0.0954 normalized occupancy

Question: Which binding signal does the source give for GACATTGA here?
Answer: 0.078 normalized occupancy

Question: Which binding signal does the source give for GATGGAAC here?
Answer: 0.0776 normalized occupancy
